High-throughput results as filed in PubChem.
TDP1 cell CPT – growth inhibition of DT40 Tdp1-/-;hTDP1 cells with camptothecin (screen for TDP1 inhibitors) | chicken DT40 Tdp1-/-;hTDP1 cells + 20 nM CPT, ATP luminescence, 48 h | Potency, µM (titrated, usually from 46.2 µM), without a hit: top-dose activity change, negative = growth inhibition, hits mostly inhibitors | 420,000 tested, 12% active | AID 686979; note: potency is the fitted concentration of half-maximal effect; nearly all actives have a fitted effect of over 55% in size
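Chicken DT40 Tdp1-/- cells complemented with human TDP1, 400 cells/well, exposed to compounds plus 20 nM camptothecin for at least 48 h at 37 C; viability read as ATP content by CellTiter-Glo luminescence.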
HT1080-NT tox – kills 2HG-producing HT-1080-NT fibrosarcoma cells. HT-1080-NT fibrosarcoma viability, CellTiter-Glo ATP luminescence, 48 h. Potency, µM (series often up to 46.1 µM), without a hit: top-dose activity, negative = less viability, actives largely listed as cytotoxic. 360,000 tested, 1.6% active. AID 686970;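 note: NT is the 2HG producing partner of a matched IDH1 knockdown line; potency is the fitted concentration of half-maximal effect; 0% = DMSO-treated cells and -100% = media-only wells without cells; nearly all actives have a fitted effect of over 55% in size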
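Toxicity toward the 2HG-producing NT line was scored as %Activity, normalised to DMSO and no-cell wells, from CellTiter-Glo luminescence after 48 hours' treatment.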
HT1080 IDH1KD tx – kills HT-1080 cells with IDH1 knockdown; Potency, µM (series often up to 46.1 µM), without a hit: at the highest dose activity, negative = toxicity, most hits filed as cytotoxic; AID 686971; 360,000 tested, 2% active; HT-1080 IDH1 knockdown viability, ATP luminescence, 48 h;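 note: potency is the fitted concentration of half-maximal effect; 0% = DMSO wells and -100% = cell-free medium wells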
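Cytotoxicity counter-line: IDH1KD HT-1080, 48 h, CellTiter-Glo. Curves classed by r2, magnitude and activity.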
IL1B secr inh – inflammasome signaling inhibition, IL-1 beta readout; THP-1 LPS/ATP IL-1B secretion, AlphaLISA, 16 h; active compounds read low; activity change, % at 57.5 µM; 360,000 tested, 4.7% active; AID 743279; in the data active = activity change below about -50%; inconclusive = mostly about -30% to -49%
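THP-1 cells pretreated 1 hr with compounds (up to 57.5 uM final), then stimulated with LPS (250 ng/mL final) plus ATP (1.25 mM final); secreted IL-1B measured by AlphaLISA after 16 hr, decreased signal indicating inhibition.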
DT40 TDP1 no CPT – qHTS for Inhibitors of human tyrosyl-DNA phosphodiesterase 1 (TDP1): qHTS in cells in absence of CPT | DT40 Tdp1-/- hTDP1 cells, no CPT, ATP luminescence, 48 h | Potency, µM (doses to about 46.2 µM), for inactives: at the highest dose activity change, negative = growth inhibition, hits mostly inhibitors | 420,000 tested, 15% active | AID 686978, 2013; note: potency is the fitted concentration of half-maximal effect; nearly all actives have a fitted effect of over 55% in size
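A cellular qHTS used chicken DT40 cells lacking endogenous Tdp1 but carrying stably transfected human TDP1. Compounds were applied without camptothecin, and cell growth kinetics were judged by ATP-dependent luminescence after ≥48 hr.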
Starred values were filed as active, the others as inactive; ? = inconclusive; . = no result given; [ ] = another dose, or the depositor's remark. In the library only some 19% were active in any assay of this set; here they are far more common. Unless noted, calls come from the whole dose curve; as a rule, active = well fitted curve in the direction sought with a large enough effect; inconclusive = small, poorly fitted or top-dose-only effect, or another doubt; inactive = no such curve, though single readings can be large; an effect the other way counts as inactive or inconclusive. Unless noted, % is set by controls: 0 for no effect and ±100 for the full control effect.

SMILES | TDP1 cell CPT | HT1080-NT tox | HT1080 IDH1KD tx | IL1B secr inh | DT40 TDP1 no CPT
CCCN1CCN(C(=O)CCCn2c(C)c3cnn(-c4ccccc4)c(=O)c3c2C)CC1 | -21% | -4% | 2% | -22 | 1%
Cc1ccc(O)c(CNCCNCc2cc(C)ccc2O)c1 | 10µM* | ? | ? | 117 | 13µM*
COCc1c(C(=O)N2CC3CCC2C3)cnn1-c1nccc(-c2ccccc2OC)n1 (centres undefined) | 4%[9.04 µM] | . | . | . | -18%
C=CCn1cc(/C=N/Nc2nc3ccccc3[nH]2)c2ccccc21 | ? | 21µM* | 16µM* | -95* | ?
CCOc1ccc2c(c1)C(c1ccc(C)cc1)=NNC(c1ccc(OC)cc1)=N2 | ? | ? | -2% | ? | -28%
O=C(c1ccco1)N1CCN(C(=O)c2cnn3c2NC(c2cccs2)CC3C(F)(F)F)CC1 (centres undefined) | -12% | 2% | 1% | -15 | -26%
CCOC(=O)C1CCCN(C(=O)COc2ccc(S(=O)(=O)N(CC)c3ccccc3)cc2)C1 (centres undefined) | 3% | -3% | 5% | 0 | ?
CC1=NN(c2ccc(C)cc2)C(=O)/C1=C\C=C\c1ccccc1 | 12µM* | 16% | -16% | -180* | 9.2µM*
CCOc1ccccc1N1CCN(CC(=O)N(C)CC(=O)Nc2ccccc2CC)CC1 | -8% | 1% | -3% | -7 | -20%
O=c1ccn([C@@H]2O[C@H](CNCc3ccccc3OCc3ccc(Cl)cc3Cl)[C@@H](O)[C@H]2O)c(=O)[nH]1 | 21µM* | -18% | -14% | -18 | ?
CCCCn1c(N)c(N(CC)C(=O)c2cnc(C)cn2)c(=O)[nH]c1=O | -4% | 3% | 0% | -13 | -1%
Cc1cccc(C)c1NC(=O)CSc1nc(-c2ccco2)cc(C(F)(F)F)n1 | ? | 7% | -20% | 15 | ?
O=C(COc1ccc(S(=O)(=O)N2CCOCC2)cc1Cl)NCc1ccc2c(c1)OCO2 | -21% | -8% | -14% | -14 | ?
CCN1CCc2c(sc(-n3cccc3)c2C(C)NC(=O)Nc2cc(Cl)c(OC)cc2OC)C1 (centres undefined) | 18µM* | . | . | . | 18µM*
COc1ccc(S(=O)(=O)N2CCCCCC2)cc1C(=O)N(C)CC(=O)Nc1ccccc1Cl | ? | -2% | 3% | -12 | 21µM*
CC(=O)N1CCC2(CC1)OC(=O)C(C)=C2C(=O)Nc1cccc(Cl)c1C | 10% | . | . | . | 5%
CC(=O)Nc1ccc(/C(C)=N/Nc2nc(N3CCOCC3)nc(N3CCOCC3)n2)cc1 | ? | 3% | 5% | -9 | 15µM*
CCOc1ccc(S(=O)(=O)N2CCCCC2)cc1NC(=O)CN1C(=O)NC(C)(c2ccc(C)cc2)C1=O (centres undefined) | 23µM* | -7% | -28% | -16 | 16µM*
CCc1cccc2c(C(=O)CN3C(=O)NC4(CCc5ccccc54)C3=O)c[nH]c12 (centres undefined) | 4.6µM* | ? | ? | -58* | 4.6µM*
CCSc1ccc2cc(OC)ccc2[n+]1CC | 5.8µM* | 14% | 6% | 0 | 7.3µM*
CCN1CCC(NCCc2ccc(F)cc2)CC1 | ? | -19% | -12% | -54* | ?
COc1ccccc1N1CCN(C(=O)c2cc3n(n2)C(C(F)(F)F)CC(c2ccco2)N3)CC1 (centres undefined) | 15µM* | -7% | -10% | -15 | 18µM*
S=C(Nc1cccc(Cl)c1)N(CCCN1CCCC1)Cc1cccn1Cc1ccc(Cl)cc1 | ? | 16µM* | 18µM* | -101* | 18µM*
O=c1[nH]c(-c2ccccn2)nc2ccccc12 | 29µM* | ? | ? | 23 | 16µM*
O=[N+]([O-])c1ccc(O)c(/C=N/NC(=S)Nc2ccc(Cl)cc2Cl)c1 | 16µM* | ? | 23µM* | 119 | 21µM*
SMILES | TDP1 cell CPT | HT1080-NT tox | HT1080 IDH1KD tx | IL1B secr inh | DT40 TDP1 no CPT
CCOC(=O)CC(NC(=O)CCc1c(C)nc2nc(C)nn2c1C)c1ccc(OC(C)C)cc1 (centres undefined) | -10% | 6% | 1% | 48 | -1%
N#Cc1nc(-c2ccco2)oc1N1CCN(C(c2ccccc2)c2ccccc2)CC1 | ? | ? | -2%[9.24 µM] | -19 | ?
COc1cc(NC(=O)c2ccccc2F)c(OC)cc1NC(=O)CN1CCCCC1 | ? | -14% | -20% | -57* | 16µM*
COc1ccc(CNC(=O)C[C@H]2C[C@H](C(=O)N(C(C)C)C(C)C)[C@@]3(C)c4[nH]c5ccc(Cl)cc5c4CCN3C2=O)cc1OC | 18µM* | -19% | -24% | -24 | 18µM*
NNC(=O)c1cccn(Cc2cccc(C(F)(F)F)c2)c1=O | 15µM* | -5% | -15% | -2 | ?
CC(=O)N1CCCc2cc(S(=O)(=O)N3CCC(C(=O)N(Cc4ccccc4)C(C)C)CC3)ccc21 | 23µM* | . | . | . | ?
CCOC(=O)c1cc2c(=O)n3ccccc3nc2n(Cc2ccco2)c1=NC(=O)c1c(F)cccc1Cl | ? | . | . | . | 21µM*
CCn1c(SCC(=O)NC2CC2)nnc1-c1ccc(C)cc1 | 1% | 1% | -1% | -13 | 5%
CCOC(=O)C1=C(C(=O)OCC)N(Cc2ccccc2)CCC1=O | -15% | -2% | -1% | -2 | -10%
O=C(C[C@H]1C/C=C\C[C@H](NC(=O)OCC2c3ccccc3-c3ccccc32)C(=O)O[C@H](c2ccccc2)CNC1=O)N[C@H](CO)Cc1ccccc1 | 3.3µM* | 12µM* | 15µM* | 24 | 3.7µM*
COc1cc(S(=O)(=O)Nc2ccccc2C(=O)N2CCCCC2)ccc1NC(C)=O | -1% | 12% | 0% | -12 | -6%
C[C@H]1CN([C@@H](C)CO)C(=O)CCCn2nncc2CO[C@@H]1CN(C)S(=O)(=O)c1ccc(-n2cccn2)cc1 | 4% | 6% | 5% | 16 | -1%
Cc1ccc(Nc2nc(-c3ccc(F)cc3)cs2)nc1 | ? | -3% | -5% | 19 | ?
COc1ccc2c(c1)c1c3n2CCN(C)C3=NCC1 | -2% | -1% | -5% | -11 | ?
COC(=O)c1ccc2nc(-c3ccc(C)cc3)c(Cc3cccc(Cl)c3)n2c1 | 16µM* | -6% | -15% | 0 | 16µM*
CCCCN(C)C(=O)c1ccc(Nc2nc(C(N)Cc3ccc(C(F)(F)F)cc3)cs2)nc1 (centres undefined) | 8.2µM* | ? | 16µM* | -30 | 12µM*
CCC(CN)CC(C)CCNCC(O)CNCC(C)CC(CC)CN (centres undefined) | -1% | . | . | . | 3%
CCCC/C(O)=C1\C(=O)CCCC1=NCCc1c(C)[nH]c2ccccc12 | ? | 0% | 0% | -16 | -63%
Nc1cc[n+](CC(=O)c2ccccc2)cc1 | ? | 0% | 0% | 35 | ?
CC(=O)c1c(C)n(CCc2ccc(Cl)cc2)c2ccc(O)cc12 | 11% | 11% | 3% | -12 | -4%
CN1CCc2nc(SCc3ccc(C(C)(C)C)cc3)c(C#N)cc2C1 | 23µM* | ? | 11µM* | -21 | ?
Nc1nc(NCc2ccco2)nc(N2CCCCCC2)c1[N+](=O)[O-] | 21µM* | ? | -17% | -11 | 16µM*
c1ccc2c(c1)[nH]c1c(N3CCC4(CC3)OCCO4)ncnc12 | 16µM* | -28% | ? | -12 | 7.3µM*
